Inconclusive results are not listed. Active and inactive are the calls of the source. Unless noted, the call rests on the fitted dose curve; in most records, active means well fitted curve in the direction sought with a large enough effect; inconclusive means small, poorly fitted or top-dose-only effect, or another doubt; inactive means no such curve, though single readings can be large; an effect the other way counts as inactive or inconclusive.
Legend:
[1] = target: Cytochrome P450 1A2 (Homo sapiens) (UniProt P05177); test: p450-cyp1a2 (AID 410; calls by dose curve;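 further: -100% = full effect of reference inhibitor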)
How it was run: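 Inhibition was calculated relative to 57 uM furafylline (full inhibition). The reaction used human CYP1A2 at 20nM with Luciferin-ME at its Km, 100uM, driven by an NADPH-regenerating system for 60 min at room temperature.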

[2] = target: Glucocorticoid receptor (Homo sapiens) (UniProt P04150); test: GR-GFP Redistribution (AID 450;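 active means compounds whose dose series gives a full or clear partial fitted curve of increased nuclear translocation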; further: potency means the concentration at half of the fitted maximal effect); details: U2OS GR-GFP nuclear translocation, laser cytometry, 2 h
[3] = target: Glucocorticoid receptor (Homo sapiens) (UniProt P04150); test: GR-EFC Redistribution (AID 451; calls by dose curve; further: potency means the concentration at half of the fitted maximal effect); details: CHO-K1 GR-EFC translocation, beta-gal luminescence, 2 h
How it was run: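 Translocation of GR-ED fusion to nuclear EA restores b-gal, read by luminescence after 1 h room-temperature detection. Engineered CHO-K1 biosensor cells, 1,000/well, exposed 2 h at 37 C to titrations up to 46 uM final.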

[4] = target: Mitogen-activated protein kinase 10 (Mus musculus) (UniProt Q61831); test: JNK3 AlphaScreen Assay (AID 530; active means well fitted curve in either direction with a large enough effect, not every such curve was filed as active;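 further: kinase came from lysate of stimulated human HepG2 cells; signal reports phosphorylation of biotinylated GST-cJun 1-79 at Ser73 with 10 µM ATP; on the % scale 0 is the no-effect control and ±100 the full control effect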)
How it was run: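 Room-temperature AlphaScreen kinase assay; pre-activated HepG2 lysate as JNK3 source, biotin-GST-cJun(1-79) substrate, 10 uM ATP, compound 15 min preincubation.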

[5] = target: 3',5'-cyclic-AMP phosphodiesterase 4B (Homo sapiens) (UniProt Q07343); test: qHTS Assay for Inhibitors of PDE-IV (AID 607; active means well fitted activation curve with a large enough effect in the main read-out, with a control signal flat, not every such curve was filed as active; further: % of control where 0% means no effect)
How it was run: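 The readout is membrane depolarisation from a cAMP-sensing CNG channel, detected with a potential dye at ex 535/em 590. Cells were HEK293-derived (endogenous PDE-IV) at 1000 cells/well, titrated up to 22.9 uM final.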

[6] = target: Ubiquitin carboxyl-terminal hydrolase 1 (Homo sapiens) (UniProt O94782); test: Inhibitors of USP1/UAF1: Pilot qHTS (AID 504865);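 further: rhodamine fluorescence freed from ubiquitin-rhodamine substrate followed over time; top concentration of the series differs between compounds; on the % scale 0 is the no-effect control and ±100 the full control effect; nearly all actives have a fitted effect of over 35% in size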
How it was run: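 Kinetic fluorescence assay: 1nM USP1/UAF1, 15 min compound preincubation, then 150nM Ub-Rho; 480/540 nm.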

[7] = target: DNA dC->dU-editing enzyme APOBEC-3G (Homo sapiens) (UniProt Q9HC16); test: qHTS for inhibitors of Vif-A3G interactions: Validation (AID 588379); further: 0% is about no effect
How it was run: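 HeLa cells stably expressing Vif and A3G-eYFP, 700 cells/well, incubated overnight at 37 deg C, then exposed to compound overnight at 37 deg C. Inhibition of Vif-mediated degradation read as increased yellow fluorescence (Ex 488/Em 500-530) by laser-scanning cytometry.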

[8] = tested on: Zika virus NS2B-NS3 protease; test: Primary screen GU AMC qHTS for Zika virus inhibitors (AID 1347154);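 further: 0% = no-inhibitor control and -100% = no-enzyme control; nearly all actives have a fitted effect of over 70% in size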
How it was run: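 Fluorogenic AMC-substrate cleavage by noncovalent NS2B-NS3 protease complex (25 nM, pH 8.0 Tris buffer with Tween 20) followed for 15 minutes at room temperature (~20% conversion). Percent inhibition from ex340/em450 signal change, fitted by 4-parameter Hill equation.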

[9] = Primary qHTS for small molecule stabilizers of the endoplasmic reticulum resident proteome: Secreted ER Calcium Modulated Protein (SERCaMP) assay (AID 1508630); further: on the % scale 0 is the no-effect control and ±100 the full control effect
How it was run: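 GLuc-SERCaMP-expressing SH-SY5Y cells, pretreated 16 h with compound, are challenged with thapsigargin to empty ER calcium stores; after 4 h, coelenterazine is added directly to the medium and luminescence is imaged.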

[10] = target: Cytochrome P450 3A4 (Homo sapiens) (UniProt P08684); test: qHTS Assay for Inhibitors and Substrates of Cytochrome P450 3A4 (AID 884); further: on the % scale 0 is the no-effect control and ±100 the full control effect; nearly all actives have a fitted effect of over 50% in size
How it was run: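 20 nM human CYP3A4 with 25 uM Luciferin-PPXE (at KM) in 200 mM KPO4, preincubated 10 min with compound; NADPH regeneration started a 60 min RT reaction. Luciferin detected by luminescence, normalized to 57 uM ketoconazole as full inhibition.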

[11] = qHTS Assay for Lipid Storage Modulators (AID 1519; calls by dose curve); details: Drosophila S3 cells, BODIPY lipid droplet/cell ratio, laser cytometry, cells loaded with oleic acid; for activity change, negative = inhibition: at 57.5 µM (top of the series)
How it was run: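 Cells seeded at 5,000 per well were treated with compounds over a concentration series and loaded with oleic acid (400 uM, as added). Lipid droplet fluorescence (488 nm excitation, 500-530 nm channel) was read by laser-scanning cytometry and normalized to 20 uM Triacsin C.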

[12] = target: DNA repair nuclease/redox regulator APEX1 (Homo sapiens) (UniProt P27695); test: qHTS Validation Assay for Inhibitors of the Human Apurinic/apyrimidinic Endonuclease 1 (APE1) (AID 1705;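 further: TAMRA fluorescence gain over two minutes as APE1 cuts a quenched THF abasic duplex; on the % scale 0 is the no-effect control and ±100 the full control effect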)
How it was run: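 Endonuclease activity of human APE1 is followed as dequenching when the enzyme incises a tetrahydrofuran abasic site in a short duplex labelled 5'-TAMRA/3'-BHQ-2 (50 nM final), after 15 min enzyme–compound preincubation at room temperature.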

[13] = Counterscreen for APE1 Inhibitors: Fluorescent Dye Displacement Validation Assay (AID 1707);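 further: plate controls were ThO with dsDNA and no compound for no effect and ThO without dsDNA for full effect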
How it was run: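 Assay buffer: Tris-HCl pH7.5 with 50mM NaCl, 2 mM MgCl2, 0.01% Tween-20. Dye 250 nM, duplex 50 nM final. Readout: decrease in ThO endpoint fluorescence, 480 nm excitation, 540 nm emission.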

[14] = target: Endonuclease 4 (Escherichia coli (strain K12)) (UniProt P0A6C1); test: Counterscreen for APE1 Inhibitors: qHTS Validation Assay for Inhibitors of Endonuclease IV (AID 1708); further: on the % scale 0 is the no-effect control and ±100 the full control effect
How it was run: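 Enzymatic AP-site incision assay using a double-stranded THF substrate labelled with TAMRA and BHQ-2; released fluorescence signals activity. Enzyme 2 nM, substrate 50 nM, 15 min compound preincubation.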

[15] = qHTS for differential inhibitors of proliferation of Plasmodium falciparum line Dd2 (AID 1882); details: Potency: Plasmodium falciparum Dd2 proliferation inhibition;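 further: compound exposure of 72 h on infected erythrocytes; plate controls were DMSO vehicle for no effect and 0.29 µM artemisinin for full effect; nearly all actives have a fitted effect of over 65% in size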
How it was run: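 SYBR Green I DNA fluorescence read-out, ex 485/em 535 nm. Signals were normalized to 0.29 uM artemisinin and DMSO wells, then corrected using vehicle-only plates flanking each stack. Parasite growth ran 72 h in erythrocytes before lysis.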

[16] = qHTS for differential inhibitors of proliferation of Plasmodium falciparum line W2 (AID 1883); details: Potency: Plasmodium falciparum W2 proliferation inhibition;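 further: potency means the concentration at half of the fitted maximal effect; parasites grown with compound for 72 h before lysis and staining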
[17] = target: Ferritin light chain (Equus caballus) (UniProt P02791); test: qHTS Validation Assay for Identification of Novel General Anesthetics (AID 2323); further: on the % scale 0 is the no-effect control and ±100 the full control effect
How it was run: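 Apoferritin from horse spleen (10 uM) was mixed with 1-aminoanthracene at 50% saturation in PBS, then compounds were added. After 10 min at room temperature, fluorescence was read (ex 380 nm, em 535 nm) and normalized to free-probe and complex controls.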

[18] = target: ATP-dependent DNA helicase Q1 (Homo sapiens) (UniProt P46063); test: qHTS Validation Assay for Inhibitors of RecQ-Like Dna Helicase 1 (RECQ1) (AID 2353);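 further: plate controls were DMSO vehicle for no effect and enzyme-free control for full effect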
How it was run: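 50 nM RECQ1T1 preincubated 15 min with compound in Tris pH 8.0 buffer with MgCl2, DTT, Tween-20 and 2.5 ug/ml poly(dI-dC); started with 200 nM TAMRA/BHQ-2 forked duplex and 2 mM ATP. Unwinding read as fluorescence (525/598 nm), two reads 2 h apart.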

[19] = target: RecQ-like DNA helicase BLM (Homo sapiens) (UniProt P54132); test: qHTS Validation Assay for Inhibitors of Bloom's syndrome helicase (BLM) (AID 2364);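 further: plate controls were DMSO vehicle for no effect and enzyme-free control for full effect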
How it was run: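 Forked 20-bp duplex substrate (200 nM, TAMRA/BHQ-2) plus 2 mM ATP added after 15 min compound preincubation with 50 nM enzyme, pH 8.0, poly(dI-dC) 2.5 ug/ml. Strand separation followed by fluorescence (525/598 nm) over 2 h, normalized to enzyme-free and DMSO controls.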

[20] = Validation screen for inhibitors of Lassa infection (AID 463096; calls by dose curve; further: potency means the concentration at half of the fitted maximal effect)
[21] = target: Transient receptor potential cation channel subfamily V member 1 (Homo sapiens) (UniProt Q8NER1); test: HTS Assay for Compounds that Act as Enhancers of the Vanilloid Receptor 1 (AID 488979); further: 0% is about no effect
How it was run: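 Calcium influx kinetics via Fluo-8 (480/520 nm) in TRPV1-expressing cells, 2000/well cultured overnight at 35.5C. Compound-alone read 3 min (agonist phase), followed by EC20 capsaicin challenge for 2 min (enhancer phase).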

[22] = target: Thyrotropin-releasing hormone receptor (Homo sapiens) (UniProt P34981); test: qHTS for Small Molecule Agonists and Allosteric Enhancers of Human TRH Receptor: Validation Screen for Agonists (AID 493127;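 active means calcium activation more than 3 SD above the typical response in the agonist read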;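 further: intracellular calcium rise by fluo-8 fluorescence before TRH EC20 addition; 0% is about no effect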); details: TRH receptor agonist cell assay; at 2 µM; stronger effect = higher value
How it was run: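 Gq-coupled calcium mobilization in TRHR cells after compound addition, monitored kinetically with fluo-8 dye on an FDSS reader.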

[23] = target: Galactokinase (Homo sapiens) (UniProt P51570); test: qHTS Validation Assay for Inhibitors of Human Galactokinase (GALK) (AID 493189); further: 0% is about no effect
How it was run: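 Compounds were pin-transferred into ATP buffer, then GALK-galactose mix was added (final 5 nM enzyme, 100 uM galactose, 35 uM ATP). After 1 h at room temperature, remaining ATP was measured luminescently.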

[24] = target: Voltage-gated inwardly rectifying potassium channel KCNH2 (Homo sapiens) (UniProt Q12809); test: qHTS Assay for Small Molecule Inhibitors of the Human hERG Channel Activity (AID 588834);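 further: top concentration of the series differs between compounds; on the % scale 0 is the no-effect control and ±100 the full control effect; lower thallium flux fluorescence means stronger hERG block; nearly all actives have a fitted effect of over 50% in size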
How it was run: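 Measured: FluxOR fluorescence after thallium stimulation in U2OS cells transduced with hERG by baculovirus. Compounds pre-incubated around 10 min; medium Opti-MEM with 2% FCS. AC50 from Hill equation.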

[25] = NFAT Signaling Pathway (AID 444; active means well fitted curve in either direction with a large enough effect, not every such curve was filed as active); details: Jurkat NFAT-bla M1, carbachol, beta-lactamase ratio, 5 h; at 38 µM (top of the series)
How it was run: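 Read-out: CCF4 FRET ratio (460 nm/530 nm) after 1 h RT dye loading, used for %activity and AC50 from titration series. Cells: Jurkat NFAT-β-lactamase/M1 line, treated with compound plus 1 uM carbachol for 5 h, 37 °C.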

[26] = target: Cytochrome P450 2C9 (Homo sapiens) (UniProt P11712); test: qHTS Assay for Inhibitors and Substrates of Cytochrome P450 2C9 (AID 883); further: on the % scale 0 is the no-effect control and ±100 the full control effect; nearly all actives have a fitted effect of over 60% in size
How it was run: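 Inhibition of CYP2C9 is scored as loss of luminescence, with 57uM sulphaphenazole defining 100% inhibition. Substrate Luciferin-H is used at 100uM, equal to its KM; enzyme at 10nM in 25mM KPO4, 60 min at 37C with NADPH regeneration.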

[27] = target: Cytochrome P450 2D6 (Homo sapiens) (UniProt P10635); test: qHTS Assay for Inhibitors and Substrates of Cytochrome P450 2D6 (AID 891);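 further: luciferin methyl ether substrate demethylated by CYP2D6 with NADPH regeneration; on the % scale 0 is the no-effect control and ±100 the full control effect; nearly all actives have a fitted effect of over 60% in size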
How it was run: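 Human CYP2D6 (5 nM) with 30 uM Luciferin-ME EGE (at Km) in 100 mM KPO4, compound preincubated 10 min, then NADPH regeneration system for 60 min at room temperature. Luciferin read by luminescence; normalized to 1.43 uM quinidine.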

[28] = target: Cytochrome P450 2C19 (Homo sapiens) (UniProt P33261); test: qHTS Assay for Inhibitors and Substrates of Cytochrome P450 2C19 (AID 899); further: on the % scale 0 is the no-effect control and ±100 the full control effect; nearly all actives have a fitted effect of over 60% in size
How it was run: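 5nM enzyme + 10uM Luciferin-H EGE (=KM), 50mM KPO4; cpd pin-transferred, 10 min 37C; NADPH regen, 60 min 37C; stopped w/ luciferin detection reagent, 20 min; luminescence. Normalized to 57uM ketoconazole (AC100).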

[29] = Confirmation and Secondary Assay for Modulators of Hemoglobin Beta Chain Splicing at IVS2 654 locus (AID 910);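 further: HeLa cells stably carrying EGFP split by mutant beta-globin IVS2-654 intron; per-well total GFP intensity by laser scanning cytometry after 2-day treatment; % of control where 0% means no effect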
How it was run: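 Readout: per-well total peak green fluorescence (488 nm ex, 500–520 nm em) from objects 5–250 µm, reflecting correct splicing of an EGFP-654 reporter. Compounds were applied for 2 days at 37 °C to overnight-plated HeLa EGFP-654 cells; controls were DMSO and 500 nM IVS2-654 PNA.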

[30] = Confirmation and Secondary Assay for Modulators of Hemoglobin Beta Chain Splicing at IVS2 705 locus (AID 930);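 further: HeLa cells stably expressing the EGFP-705 splicing reporter; % of control where 0% means no effect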
How it was run: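 HeLa cells stably carrying EGFP interrupted by mutant beta-globin IVS2-705 intron (CMV-driven) were seeded at 500 cells/well, treated next day with compound for 2 days at 37C; corrected splicing restores EGFP, read as total peak GFP intensity per well.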

[31] = measured here: cell count channel max response
[32] = measured here: lipid channel max response

Chain of Glucocorticoid receptor (Homo sapiens) (P04150 whole entry, looked up, the tested form may be a part): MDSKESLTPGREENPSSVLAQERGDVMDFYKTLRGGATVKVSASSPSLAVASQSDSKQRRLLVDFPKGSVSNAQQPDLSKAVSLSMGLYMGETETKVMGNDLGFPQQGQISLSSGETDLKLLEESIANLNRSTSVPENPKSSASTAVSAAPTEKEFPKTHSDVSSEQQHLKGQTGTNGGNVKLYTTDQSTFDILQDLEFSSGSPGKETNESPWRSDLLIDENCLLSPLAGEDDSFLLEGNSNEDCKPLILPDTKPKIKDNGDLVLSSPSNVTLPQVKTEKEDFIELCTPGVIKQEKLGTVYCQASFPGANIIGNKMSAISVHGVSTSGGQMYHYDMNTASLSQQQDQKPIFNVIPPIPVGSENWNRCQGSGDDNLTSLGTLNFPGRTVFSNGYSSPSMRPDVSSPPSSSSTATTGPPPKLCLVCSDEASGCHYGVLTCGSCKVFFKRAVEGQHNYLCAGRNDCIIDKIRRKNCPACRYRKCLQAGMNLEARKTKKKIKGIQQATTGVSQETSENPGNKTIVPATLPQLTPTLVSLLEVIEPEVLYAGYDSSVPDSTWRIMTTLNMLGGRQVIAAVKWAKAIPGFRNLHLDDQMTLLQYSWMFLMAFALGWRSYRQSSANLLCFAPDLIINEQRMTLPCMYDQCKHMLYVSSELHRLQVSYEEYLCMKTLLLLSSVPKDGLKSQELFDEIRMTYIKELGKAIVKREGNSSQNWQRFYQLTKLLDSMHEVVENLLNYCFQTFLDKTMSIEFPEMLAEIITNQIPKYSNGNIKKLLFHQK
Chain of 3',5'-cyclic-AMP phosphodiesterase 4B (Homo sapiens) (Q07343 whole entry, looked up): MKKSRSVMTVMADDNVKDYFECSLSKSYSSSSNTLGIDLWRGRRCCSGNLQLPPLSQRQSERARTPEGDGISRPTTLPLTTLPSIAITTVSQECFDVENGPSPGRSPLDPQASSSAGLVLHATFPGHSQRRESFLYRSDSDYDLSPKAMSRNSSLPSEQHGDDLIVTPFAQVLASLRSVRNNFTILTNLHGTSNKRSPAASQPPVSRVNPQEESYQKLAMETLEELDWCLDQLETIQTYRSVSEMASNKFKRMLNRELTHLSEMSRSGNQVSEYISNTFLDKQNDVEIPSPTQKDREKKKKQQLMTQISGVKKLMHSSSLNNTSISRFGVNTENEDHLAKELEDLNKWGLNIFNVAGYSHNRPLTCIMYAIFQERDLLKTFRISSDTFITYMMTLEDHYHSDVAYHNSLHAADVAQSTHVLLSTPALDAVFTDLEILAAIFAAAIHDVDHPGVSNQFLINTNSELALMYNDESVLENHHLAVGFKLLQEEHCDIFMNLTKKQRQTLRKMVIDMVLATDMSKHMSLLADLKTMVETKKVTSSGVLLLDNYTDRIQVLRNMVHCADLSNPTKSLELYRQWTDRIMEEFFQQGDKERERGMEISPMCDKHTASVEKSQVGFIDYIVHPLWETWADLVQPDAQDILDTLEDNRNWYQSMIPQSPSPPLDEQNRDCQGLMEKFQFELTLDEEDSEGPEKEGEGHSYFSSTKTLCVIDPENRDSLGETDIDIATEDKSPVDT
Chain of DNA dC->dU-editing enzyme APOBEC-3G (Homo sapiens) (Q9HC16 whole entry, looked up): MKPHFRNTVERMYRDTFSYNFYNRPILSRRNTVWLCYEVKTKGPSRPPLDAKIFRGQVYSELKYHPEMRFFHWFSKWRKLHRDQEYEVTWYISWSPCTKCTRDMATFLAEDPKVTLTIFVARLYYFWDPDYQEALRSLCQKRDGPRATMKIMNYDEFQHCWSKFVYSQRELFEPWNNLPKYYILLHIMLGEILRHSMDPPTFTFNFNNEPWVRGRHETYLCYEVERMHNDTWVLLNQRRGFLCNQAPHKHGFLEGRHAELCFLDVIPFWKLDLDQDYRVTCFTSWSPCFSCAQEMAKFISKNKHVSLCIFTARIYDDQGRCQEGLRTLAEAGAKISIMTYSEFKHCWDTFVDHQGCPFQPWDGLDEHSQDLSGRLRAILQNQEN
Chain of Cytochrome P450 1A2 (Homo sapiens) (P05177 whole entry, looked up): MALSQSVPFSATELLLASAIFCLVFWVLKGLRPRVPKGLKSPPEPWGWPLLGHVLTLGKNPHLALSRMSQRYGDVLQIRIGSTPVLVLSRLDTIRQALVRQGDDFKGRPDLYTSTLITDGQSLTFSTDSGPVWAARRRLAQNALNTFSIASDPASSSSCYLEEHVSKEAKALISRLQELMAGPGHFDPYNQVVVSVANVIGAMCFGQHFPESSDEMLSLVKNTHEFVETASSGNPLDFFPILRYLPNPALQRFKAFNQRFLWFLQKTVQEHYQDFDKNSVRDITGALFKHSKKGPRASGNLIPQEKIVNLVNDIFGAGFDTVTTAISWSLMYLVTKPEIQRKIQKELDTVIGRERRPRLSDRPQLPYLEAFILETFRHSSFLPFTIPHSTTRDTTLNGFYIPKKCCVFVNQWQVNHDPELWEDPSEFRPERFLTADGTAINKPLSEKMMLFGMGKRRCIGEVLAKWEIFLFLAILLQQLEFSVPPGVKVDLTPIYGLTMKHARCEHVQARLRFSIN
Chain of Cytochrome P450 3A4 (Homo sapiens) (P08684 whole entry, looked up): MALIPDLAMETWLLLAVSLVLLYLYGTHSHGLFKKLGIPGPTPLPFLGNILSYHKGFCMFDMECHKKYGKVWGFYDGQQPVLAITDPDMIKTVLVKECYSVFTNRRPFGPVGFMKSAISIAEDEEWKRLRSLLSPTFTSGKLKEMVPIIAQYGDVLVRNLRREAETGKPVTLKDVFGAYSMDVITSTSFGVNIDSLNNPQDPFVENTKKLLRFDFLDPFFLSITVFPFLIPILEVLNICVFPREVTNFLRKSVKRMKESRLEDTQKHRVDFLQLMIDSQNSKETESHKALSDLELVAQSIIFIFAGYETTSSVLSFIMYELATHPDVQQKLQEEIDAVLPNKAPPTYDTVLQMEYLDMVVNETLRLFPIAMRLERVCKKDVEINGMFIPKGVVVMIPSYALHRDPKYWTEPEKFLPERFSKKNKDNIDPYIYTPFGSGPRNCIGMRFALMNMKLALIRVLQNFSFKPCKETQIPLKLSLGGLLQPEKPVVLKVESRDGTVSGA
Chain of Galactokinase (Homo sapiens) (P51570 whole entry, looked up): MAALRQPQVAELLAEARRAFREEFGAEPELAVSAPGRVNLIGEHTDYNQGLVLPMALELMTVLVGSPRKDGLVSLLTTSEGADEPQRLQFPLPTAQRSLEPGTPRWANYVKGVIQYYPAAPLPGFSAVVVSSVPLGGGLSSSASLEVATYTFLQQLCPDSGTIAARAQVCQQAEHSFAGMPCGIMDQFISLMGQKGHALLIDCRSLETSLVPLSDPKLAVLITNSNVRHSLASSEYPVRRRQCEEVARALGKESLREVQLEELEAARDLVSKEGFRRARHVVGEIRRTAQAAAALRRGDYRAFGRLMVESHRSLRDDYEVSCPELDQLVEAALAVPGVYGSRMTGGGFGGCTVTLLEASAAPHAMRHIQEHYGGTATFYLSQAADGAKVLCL
Chain of Cytochrome P450 2C19 (Homo sapiens) (P33261 whole entry, looked up): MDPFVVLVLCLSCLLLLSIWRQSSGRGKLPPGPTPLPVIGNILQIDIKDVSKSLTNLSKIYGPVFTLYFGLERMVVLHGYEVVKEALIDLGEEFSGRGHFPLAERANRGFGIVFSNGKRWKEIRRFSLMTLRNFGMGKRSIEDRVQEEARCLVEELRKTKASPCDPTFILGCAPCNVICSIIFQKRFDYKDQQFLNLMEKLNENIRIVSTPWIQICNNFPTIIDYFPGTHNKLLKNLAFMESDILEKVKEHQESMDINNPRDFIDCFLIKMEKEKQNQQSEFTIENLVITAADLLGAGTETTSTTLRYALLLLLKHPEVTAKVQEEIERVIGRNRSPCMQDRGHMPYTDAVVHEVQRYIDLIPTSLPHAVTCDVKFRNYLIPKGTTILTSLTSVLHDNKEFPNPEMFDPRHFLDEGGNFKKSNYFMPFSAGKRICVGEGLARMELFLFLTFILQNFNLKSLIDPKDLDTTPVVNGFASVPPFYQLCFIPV
Chain of Ferritin light chain (Equus caballus) (P02791 2-175 limits assumed): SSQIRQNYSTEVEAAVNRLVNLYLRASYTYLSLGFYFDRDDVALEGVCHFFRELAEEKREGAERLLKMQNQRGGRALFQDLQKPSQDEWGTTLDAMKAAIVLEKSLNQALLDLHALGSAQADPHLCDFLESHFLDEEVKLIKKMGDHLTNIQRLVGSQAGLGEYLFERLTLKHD
Chain of DNA repair nuclease/redox regulator APEX1 (Homo sapiens) (P27695 whole entry, looked up): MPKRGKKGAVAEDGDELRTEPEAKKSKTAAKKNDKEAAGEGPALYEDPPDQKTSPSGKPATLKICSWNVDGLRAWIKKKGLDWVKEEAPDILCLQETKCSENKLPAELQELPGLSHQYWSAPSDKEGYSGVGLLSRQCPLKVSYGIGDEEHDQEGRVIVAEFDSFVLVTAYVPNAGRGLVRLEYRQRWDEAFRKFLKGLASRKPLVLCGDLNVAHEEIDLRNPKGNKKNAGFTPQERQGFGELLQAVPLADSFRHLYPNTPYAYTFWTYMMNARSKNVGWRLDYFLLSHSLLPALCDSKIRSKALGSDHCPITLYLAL
Chain of ATP-dependent DNA helicase Q1 (Homo sapiens) (P46063 whole entry, looked up): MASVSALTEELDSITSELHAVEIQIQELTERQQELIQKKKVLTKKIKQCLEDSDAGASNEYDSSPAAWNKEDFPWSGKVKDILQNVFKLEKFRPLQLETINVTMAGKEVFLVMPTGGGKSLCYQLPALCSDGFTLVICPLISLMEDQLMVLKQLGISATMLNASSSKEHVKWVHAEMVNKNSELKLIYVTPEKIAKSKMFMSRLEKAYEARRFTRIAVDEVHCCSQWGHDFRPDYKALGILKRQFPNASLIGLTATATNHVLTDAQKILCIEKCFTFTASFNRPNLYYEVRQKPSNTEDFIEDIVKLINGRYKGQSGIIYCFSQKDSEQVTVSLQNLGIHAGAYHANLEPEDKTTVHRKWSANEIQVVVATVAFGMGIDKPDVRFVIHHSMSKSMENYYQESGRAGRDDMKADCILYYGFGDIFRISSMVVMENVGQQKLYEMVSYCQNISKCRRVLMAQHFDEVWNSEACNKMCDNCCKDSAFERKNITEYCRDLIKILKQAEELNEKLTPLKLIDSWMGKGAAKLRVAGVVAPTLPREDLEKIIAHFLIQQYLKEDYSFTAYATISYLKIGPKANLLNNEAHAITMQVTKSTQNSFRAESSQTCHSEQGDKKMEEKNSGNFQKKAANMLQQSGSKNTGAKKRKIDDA

CCC[C@@H]1CC2=CC(=O)CC[C@]2(C)[C@@H]2CC[C@@]3(C)[C@H](CC[C@]3(O)CCC(=O)O)[C@H]12
inactive: Potency [1] | Potency [2] > 46 µM | Potency [3] > 46 µM | outcome [4] | Potency [5] | Potency [6] | Potency [7] | Potency [8] | Potency [9]

CCN1C[C@]2(C)CC[C@H](O)[C@@]34C5C[C@@H]6[C@@H](OC)C[C@@](O)(C5[C@H]6O)[C@@H](CC23)[C@@H]14 (some centres undefined)
-11%: max response [11, 32]
inactive: Potency [10] | activity change, negative = inhibition [11] 1.68% | Potency [7] | Potency [8] | Potency [9]
-11.5%: max response [11, 31]

C[C@@H]1O[C@@H](O[C@H]2C[C@@H](O)[C@]3(CO)[C@@H]4C(CC[C@]3(O)C2)[C@@]2(O)CC[C@H](C3=CC(=O)OC3)[C@@]2(C)C[C@H]4O)[C@H](O)[C@H](O)[C@H]1O (some centres undefined)
active: Potency [16] 11.2 µM | Potency [20] 0.1 µM
inactive: Potency [10] | Potency [12] | Potency [13] | outcome [14] | Potency [15] | outcome [17] | Potency [18] | Potency [19] | outcome [21] | activation [22] 0.375% | outcome [23] | Potency [7] | Potency [24] | Potency [8] | Potency [9]

CCCN1C[C@H](C)N([C@H](c2ccc(C(=O)N(CC)CC)cc2)c2cccc(OC)c2)C[C@H]1C
inactive: Potency [3] > 46 µM | outcome [4] | Potency [5] | activity change, negative = inhibition [11] 9.16% | Potency [7] | Potency [8] | Potency [9]
26.5%: max response [11, 31]
30.1%: max response [11, 32]

CN1CCN(C(=O)O[C@@H]2c3nccnc3C(=O)N2c2ccc(Cl)cn2)CC1
inactive: Potency [1] | activity change, negative = inhibition [25] -27.2% | outcome [4] | Potency [5] | Potency [26] | Potency [27] | Potency [28] | Potency [29] | outcome [30] | Potency [7] | Potency [8] | Potency [9]

— PubChem BioAssay (NCATS)
